# According to PubChem BioAssay (NCI):
# This is part of a sample that, as a whole, favours compounds with a hit. Of some 79,000 tested, about 15% had one in any assay. Values without a mark were called inactive. Calls of active or inactive are those of the source. Rule as the data show it: active = growth inhibition above about 70%; inactive = the rest.
# Key:
# [1] = NCI Yeast Anticancer Drug Screen. Data for the rad50 strain (AID 155);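 also: 0% = growth of vehicle-only cultures of the same strain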; settings: S. cerevisiae rad50 strain growth inhibition, hits give high values
# Outline: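 Inhibition values express reduced yeast growth in compound-treated cultures relative to vehicle-treated controls.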
# [2] = NCI Yeast Anticancer Drug Screen. Data for the mec2-1 strain (AID 157); settings: S. cerevisiae mec2-1 strain, hits give high values
# Outline: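 Strain: mec2-1 (DNA repair/cell cycle alteration). Compound exposure, then growth measured; inhibition expressed relative to vehicle.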
# [3] = NCI Yeast Anticancer Drug Screen. Data for the sgs1 mgt1 strain (AID 161);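 also: 0% = growth of cultures given vehicle only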; settings: S. cerevisiae sgs1 mgt1 strain, hits give high values
# Outline: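 Inhibition of yeast growth, normalised to vehicle-treated controls, is reported for a strain bearing genetic alterations in DNA damage repair.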
# [4] = NCI Yeast Anticancer Drug Screen. Data for the cln2 rad14 strain (AID 165);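 also: 0% = growth equal to vehicle treated cultures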; settings: S. cerevisiae cln2 rad14 strain, hits give high values
# Outline: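 Compounds are applied to the cln2 rad14 yeast strain, and growth is then compared with that of vehicle-treated cultures to give inhibition.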
# [5] = NCI Yeast Anticancer Drug Screen. Data for the bub3 strain (AID 167); settings: S. cerevisiae bub3 mutant strain, hits give high values
# Outline: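 Steps: expose the mutant yeast strain to compound; grow alongside vehicle-treated cultures; measure growth; express inhibition against the vehicle cultures.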
# [6] = NCI Yeast Anticancer Drug Screen. Data for the mlh1 rad18 strain (AID 175); settings: S. cerevisiae mlh1 rad18 strain growth inhibition, hits give high values
# Outline: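 Read-out is yeast growth inhibition, calculated against vehicle-only controls. The compound was applied to a strain engineered with DNA damage repair alterations.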
# [7] = at 5.0 µM (retest, dose inferred, filed as 0.5)
# [8] = at 50.0 µM (retest, dose inferred, filed as 5.0)
SMILES,"growth inhibition [1, 7] [%]","growth inhibition [1, 8]",growth inhibition ([1]; at 50.0 µM),"growth inhibition [2, 7] [%]","growth inhibition [2, 8]",growth inhibition ([2]; at 50.0 µM),"growth inhibition [3, 7] [%]","growth inhibition [3, 8]",growth inhibition ([3]; at 50.0 µM),"growth inhibition [4, 7] [%]","growth inhibition [4, 8]",growth inhibition ([4]; at 50.0 µM),"growth inhibition [5, 7] [%]","growth inhibition [5, 8]",growth inhibition ([5]; at 50.0 µM),"growth inhibition [6, 7] [%]","growth inhibition [6, 8]",growth inhibition ([6]; at 50.0 µM)
C=C1C(=O)O[C@@H]2C[C@]3(C)CC[C@]4(C)[C@H](CC[C@@H]5[C@@]6(C)CCC(=O)C(C)(C)[C@@H]6CC[C@]54C)[C@H]3[C@H]12,3,4%,-14.1%,18,24%,-16.9%,5,11%,-9.1%,-3,-1%,6.1%,4,-1%,-10.7%,-2,4%,-18.9%
O=C1CCCC1CN1CCOCC1 (configuration not stated),5,97% (active),75% (active),-21,97% (active),75.7% (active),-32,75% (active),82% (active),6,66%,64.4%,-20,96% (active),84.5% (active),-6,99% (active),83.5% (active)
CCC(C)(C[NH-])C[NH-].[Cl][Pt+2][Cl],13,27%,28%,19,28%,45.9%,18,28%,3.9%,26,34%,10.4%,11,28%,-14.7%,25,42%,-17.6%
CCN(CC)C(=S)N/N=C/c1cc(OC)ccc1O,-15,65%,69.9%,-43,93% (active),73.2% (active),-33,95% (active),62.4%,-6,62%,53.5%,-38,84% (active),61.5%,-30,78% (active),26.6%
NC(N)=NS(=O)(=O)c1ccc(N=Cc2c3ccccc3nc3cc(Cl)ccc23)cc1,5,-4%,95.1% (active),11,-2%,93% (active),4,-5%,96.2% (active),-5,-3%,91.5% (active),10,0%,26.5%,6,-2%,97% (active)
CCOC(=O)C(NC(C)=O)[CH](c1ccccc1)[Sn]([Cl])([c]1ccccc1)[c]1ccccc1 (configuration not stated),-7,-13%,59.4%,-1,-12%,65.7%,-8,-5%,64.7%,-22,-2%,49.1%,-14,12%,37.4%,1,1%,60.5%
CN1/C(=C/C=C/C(I)=C/C=C/C2=[N+](C)c3ccccc3C2(C)C)C(C)(C)c2ccccc21,1,88% (active),60.5%,8,89% (active),50.1%,-4,92% (active),80.6% (active),8,71% (active),79.4% (active),-2,89% (active),76.3% (active),-1,89% (active),84.7% (active)
O=C(O)C1CCC(CC2CC3CCC2C3)CC1 (configuration not stated),-146,79% (active),74.7% (active),-54,54%,88.5% (active),-58,85% (active),41.8%,-79,65%,44.2%,-73,69%,73.3% (active),-125,86% (active),53.8%
O=C1OC(=O)c2cc([N+](=O)[O-])cc3cccc1c23,3,97% (active),22.9%,13,99% (active),36.2%,3,99% (active),29.2%,22,98% (active),36.6%,21,99% (active),47.5%,8,99% (active),76.7% (active)
